Bioassay records as filed in PubChem BioAssay.
This is a sample that favours compounds with a hit; in the whole collection about 3.2% have one here.
Rv3671c protease – inhibits the M. tuberculosis serine protease Rv3671c; actives 0.048% (n = 320,000); P9WHR9; inhibition, % at 5.96 µM; in the data active = inhibition above about 38%;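 note: extracellular domain of Rv3671c used as enzyme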
FBA Mtb inh – inhibitors of M. tuberculosis fructose-bisphosphate aldolase | P9WQA3 | purified M. tuberculosis FBA, fluorescence read-out | inhibition, % at 1 µM | actives 2.3% (n = 360,000); in the data active = inhibition above about 27%
GDH-TPI inh – GDH-TPI coupled enzyme inhibition counter-screen; actives 1.2% (n = 360,000); GDH-TPI coupled enzyme counterscreen, NADH absorbance; AID 588335; inhibition, % at 4.8 µM; in the data active = inhibition above about 30%
Mtb bLac sens – beta-lactam sensitization of Mtb H37Rv; inhibition, % at 25 µM; actives 0.27% (n = 330,000); M. tuberculosis H37Rv growth with meropenem, percent inhibition; call rule not given here;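 note: growth measured after seven days incubation then overnight dye step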
PriA SSB inh – blocks PriA binding to SSB C-terminal tail. AlphaScreen SSBct-PriA binding, biotinylated peptide. inhibition, % at 33 µM. actives 0.6% (n = 430,000). AID 1272365; in the data active = inhibition mostly above about 37%, no sharp cut-off; inactive = mostly below about 20%
UGM FP inh – blocks M. tuberculosis UGM enzyme | inhibition, % at 10 µM | actives 0.06% (n = 320,000) | purified UGM, fluorescence polarization probe displacement; in the data active = inhibition above about 10%, passing the limit was not always enough; inconclusive = no clear call, values can overlap the other calls
Target sequence (P9WIQ1 whole entry, looked up): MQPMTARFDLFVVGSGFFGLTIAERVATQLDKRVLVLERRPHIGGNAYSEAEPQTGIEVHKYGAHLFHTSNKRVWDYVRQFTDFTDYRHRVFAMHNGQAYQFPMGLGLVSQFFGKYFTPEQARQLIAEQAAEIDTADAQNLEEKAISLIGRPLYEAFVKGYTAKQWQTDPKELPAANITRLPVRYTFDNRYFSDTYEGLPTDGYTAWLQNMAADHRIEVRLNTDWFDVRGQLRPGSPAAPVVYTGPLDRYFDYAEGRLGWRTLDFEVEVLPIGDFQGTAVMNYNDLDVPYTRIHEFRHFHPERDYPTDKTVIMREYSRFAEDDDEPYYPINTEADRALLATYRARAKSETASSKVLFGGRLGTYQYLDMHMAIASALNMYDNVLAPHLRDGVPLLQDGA
A number is an active result; n = inactive; u = inconclusive; x = no result given; + = active, no number; ! = repeats disagree.

SMILES	Rv3671c protease	FBA Mtb inh	GDH-TPI inh	Mtb bLac sens	PriA SSB inh	UGM FP inh
O=C(NC1CCCC1)c1cc(=O)[nH]c2ccccc12	n	n	43	n	n	n
CC(C)(O)C(O)COc1c2ccoc2cc2oc(=O)ccc12 (stereo not given)	n	n	n	n	40	n
COc1ccccc1NC(=O)N1CCC(c2nnc(-c3ccc(F)cc3)o2)CC1	x	x	x	x	n	x
Cc1ccc(S(=O)(=O)c2c(N)n(NC(=O)C3CC3)c3nc4ccccc4nc23)cc1	n	181	n	n	n	n
O=S(=O)(Nc1ccc(-c2ccc3nnc(-c4ccccn4)n3n2)cc1)c1ccccc1F	x	x	x	x	101	x
O=C1C2C3C=CC(CC3)C2C(=O)N1/N=C/c1ccc(O)cc1 (stereo not given)	n	n	32	n	x	n
COc1ccc2c(c1)CCN(C(=O)[C@@H]1CSc3ncc(C)c(=O)n3C1)C2	x	x	x	x	n	x
c1ccc(Cn2c(-c3ccco3)nc3nc4ccccc4nc32)cc1	n	+	n	n	n	n
CC(NCC(O)Cn1c2ccccc2c2ccccc21)c1ccccc1 (stereo not given)	x	x	x	x	n	x
C/C(C=NNc1nnc(C)c(=O)[nH]1)=C\c1ccccc1	x	x	x	x	n	x
COc1nc(-c2ccccc2)cc(-c2ccc(OC)c(OC)c2)n1	n	n	36	n	n	n
CCOC(=O)C1CCN(C(=O)c2cc3c(=O)n4ccccc4nc3n2C)CC1	n	133	n	n	n	n
N/C(=N\N=C\c1ccc2c(c1)OCO2)c1nonc1N	n	n	32	n	x	n
CC(=NNC(=S)Nc1ccccc1)c1ccccn1	x	n	n	x	x	x
Cc1cccn2c(=O)c3cc(C(=O)NCCN4CCOCC4)c(=N)n(Cc4ccc(F)cc4)c3nc12	n	155.8	n	n	n	n
Cc1ccc(S(=O)(=O)c2nc(C)oc2NCc2ccccc2)cc1	n	x	x	n	x	n
O=C(NCc1ccnc(-c2cccs2)c1)Nc1c(F)cccc1F	x	x	x	x	n	x
CCC(C)C(NS(=O)(=O)c1ccc(C)cc1)C(=O)Oc1ccc2c3c(c(=O)oc2c1)CCC3 (stereo not given)	n	36.8	n	n	n	n
O=c1/c(=C/c2ccco2)sc2n1CN(c1ccccc1)CN=2	n	n	31.7	n	x	n
CCCCCCc1cc(C(=O)Cc2nc3ccccc3[nH]2)c(O)cc1O	x	x	x	x	n	x
Cc1cccn2c(=O)c3cc(C(=O)NC4CCCCC4C)n(C)c3nc12 (stereo not given)	n	n	n	n	n	n
Cc1cc(OCC(=O)Nc2ccccn2)c2c(C)cc(=O)oc2c1	n	n	n	n	n	n
CC(=O)Nc1ccc(C2=NN(C(=O)C(C)C)[C@H](c3ccco3)C2)cc1	x	x	x	x	n	x
CC(C)c1cc(NCCOCCO)n2c(nc3ccccc32)c1C#N	n	+	n	n	39	n
O=C(NCCc1ccccc1)c1cc2sccc2n1Cc1ccccc1	n	156.2	n	n	n	n
SMILES	Rv3671c protease	FBA Mtb inh	GDH-TPI inh	Mtb bLac sens	PriA SSB inh	UGM FP inh
Cc1cccc(N=Cc2c(O)n(-c3ccccc3C)c(=O)[nH]c2=O)c1	n	n	48	n	n	n
COc1ccccc1OCc1nnc(SCC(=O)Nc2nnc(C3CC3)s2)n1C	n	175	n	n	n	n
COC(=O)c1sc(Nc2ccccc2)nc1C	n	n	32	n	n	n
CCN1C(=O)c2cccc3c(NC(=O)c4ccc(S(=O)(=O)N(C)C5CCCCC5)cc4)ccc1c23	x	x	x	x	n	x
O=C(Nc1nnc(C2CCCCC2)s1)c1ccccn1	x	x	x	x	70	x
COc1ccc(Cl)cc1NC(=O)CSc1nnc(CCC(=O)O)c(=O)[nH]1	x	x	x	x	n	x
NC(=O)c1cc2c(-c3ccccc3)nn(-c3ccccc3)c2s1	x	x	x	x	n	x
NN=C(Cc1nc2ccccc2[nH]1)c1ccc([N+](=O)[O-])cc1	x	x	x	x	n	x
O=C(CN1C(=O)c2ccccc2C1=O)Nc1ccc(-c2nc3ccccc3o2)cc1	n	n	n	n	n	n
CC(c1ccccc1)N1C(=O)NC(NC(=O)c2cccnc2)(C(F)(F)F)C1=O (stereo not given)	n	n	n	n	48	n
Cc1cccc(-n2c(CNC(=O)COc3ccccc3)nnc2SCC(=O)N2CCc3ccccc32)c1	x	x	x	x	n	x
NC1=NC(=O)/C(=C/c2cccs2)S1	n	n	31.8	n	n	n
CC(=O)Oc1cc(OC(C)=O)c2c(C)cc(=O)oc2c1	n	+	n	n	n	n
CCN(CC)c1ccc(/C=N/NC(=O)Cc2ccc(OC)c(OC)c2)cc1	n	n	45.6	n	n	n
N#C/C(=C/c1ccc(CNS(=O)(=O)c2ccccc2)o1)C(N)=O	n	n	37	n	n	n
COc1ccc(S(=O)(=O)N=C2C=C(Nc3ccc(O)cc3)C(=O)c3ccccc32)cc1	x	x	x	x	40.4	x
Brc1cc2c(cc1Br)OCCOCCOCCO2	n	n	n	n	n	n
COc1ccc2oc(C)c(C(N)=O)c2c1	n	n	n	n	n	n
c1ccc(CN2CCN(c3nc(N4CCOCC4)c4ccccc4n3)CC2)cc1	n	n	n	n	n	n
CCOC(=O)C1CCN(C(=O)COC(=O)c2nc3nc(C)cc(C)n3n2)CC1	n	n	n	n	n	n
CC(N=Cc1c(O)n(C2CC2)c(=S)[nH]c1=O)c1ccccc1 (stereo not given)	n	n	35	n	n	n
NC(=O)c1cccc(-c2cccc3nccn23)c1	x	n	n	x	x	x
COc1ccc(/C=C2\SC(=O)N(CC(=O)NC3C=CS(=O)(=O)C3)C2=O)cc1 (stereo not given)	n	n	48	n	n	n
Cc1n[nH]c(C)c1Sc1ccccc1	x	x	x	x	n	x
O=C(Nc1ccc(S(=O)(=O)N2CCCC2)cc1)c1ccc([N+](=O)[O-])o1	n	n	n	n	n	n
SMILES	Rv3671c protease	FBA Mtb inh	GDH-TPI inh	Mtb bLac sens	PriA SSB inh	UGM FP inh
COc1cc(/C=N/Nc2ncnc3sc4c(c23)CCC4)ccc1O	x	n	47	x	x	x
CCc1cc(C(=O)Cc2nc3ccccc3[nH]2)c(O)cc1O	n	n	39	n	n	n
CC(=O)Nc1ccc(S(=O)(=O)Nc2nc3ccccc3nc2Nc2ccc(C(=O)O)c(O)c2)cc1	n	n	n	n	n	n
c1cc(-c2cccs2)nc(-c2cccs2)c1	n	n	n	n	n	n
O=C(NCCn1ccnc1-c1ncccn1)c1ccc2c(c1)OCO2	x	x	x	x	93	x
COc1ccc(-n2nnc3c(SC(C(C)=O)C(=O)N(C)C)ncnc32)cc1 (stereo not given)	n	n	32	n	n	n
CC(=O)n1c(CC#N)nc2ccccc21	x	x	x	x	n	x
O=C(NCC(F)(F)F)C1CCN(c2cc(C3CC3)ncn2)CC1	x	x	x	x	n	x
